Bioassay records deposited in PubChem by NMMLSC.
CIT2 TOR yeast: modulators of CIT2-GFP expression in yeast, primary screen, S. cerevisiae, GFP fusion, multiplex flow cytometry, MLPCN library | AID 2029, 2009 | S. cerevisiae CIT2-GFP strain, 3 h; 100 means same as DMSO wells | hit rate 0.065% among 320,000 | GFP response vs DMSO, % at 10 µM;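 active means GFP response relative to DMSO above a set limit, near the screen mean plus 3 SD, cut at about 150% in these data; inconclusive means Fewer than 70 cells measured for a yeast strain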;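 further: ratio of well median GFP fluorescence to mean of DMSO wells on the plate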
Myeloid diff MLP: induction of myeloid progenitor differentiation, primary screen, cell-based, flow cytometry, MLPCN library; calls only at 10 µM; AID 624256, 2012; ER-HoxA9 myeloid progenitors, lysozyme-GFP differentiation; hit rate 1% among 360,000;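 active means normalized GFP-positive differentiation at or above the plate's own cutoff, the solvent-only control mean plus 3 SD; inconclusive means no clear call, values can overlap the other calls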;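 further: cells exposed to compound for four days before flow analysis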
LAP4 TOR yeast: modulators of LAP4-GFP expression in yeast, primary screen, S. cerevisiae, multiplex flow cytometry, MLPCN library; 3 h; median GFP as percent of DMSO wells; GFP response vs DMSO, % at 10 µM; hit rate 0.34% among 320,000;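 active means GFP response vs DMSO above a set limit, about the screen mean plus 3 SD, cut at about 150% in these data; inconclusive means under 70 cell events counted for the yeast strain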
AGP1-GFP MLPCN: modulators of AGP1-GFP expression in yeast TOR pathway, primary screen, cell-based, multiplex flow cytometry, S. cerevisiae, MLPCN library; hit rate 0.02% among 320,000; GFP response vs DMSO, % at 10 µM; 3 h; GFP as percent of DMSO wells;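 active means GFP response relative to DMSO above a set limit, near screen average plus 3 SD, cut at about 150% in these data; inconclusive means fewer than 70 cells counted for the yeast strain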;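 further: median GFP channel fluorescence of the gated AGP1 strain per well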
RPL19A TOR yeast: RPL19A-GFP expression modulators in yeast, primary screen, cell-based, S. cerevisiae, multiplex flow cytometry, MLPCN; S. cerevisiae RPL19A-GFP strain, 3 h; active compounds read low; percent response vs DMSO, % at 10 µM; hit rate 0.3% among 330,000;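 active means percent response vs DMSO below 50%; inconclusive means fewer than 70 events counted for the yeast strain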;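 further: median channel GFP fluorescence of the barcoded RPL19A-GFP strain; lower means less RPL19A-GFP as with rapamycin TOR inhibition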
MEP2 TOR yeast: modulators of MEP2-GFP levels in yeast, primary screen, S. cerevisiae, multiplex flow cytometry, MLPCN library; S. cerevisiae MEP2-GFP strain, 3 h; 100% = DMSO control level; GFP response vs DMSO, % at 10 µM; hit rate 0.51% among 330,000; AID 2016, 2009;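 active means GFP response versus DMSO above a set limit, roughly screen mean plus 3 SD, cut at about 180% in these data; inconclusive means fewer than 70 cells counted for a yeast strain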;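 further: median GFP fluorescence of the barcode-gated MEP2-GFP cells per well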
A number is an active result; . = inactive; ? = inconclusive; / = not tested or not shown; + = active, no number; [ ] = remark or other dose. Hits are enriched below; roughly 1.8% of the tested compounds scored in any of these assays.

SMILES	CIT2 TOR yeast	Myeloid diff MLP	LAP4 TOR yeast	AGP1-GFP MLPCN	RPL19A TOR yeast	MEP2 TOR yeast
N#CC(C#N)=C1C=C2C=C(N3CCOCC3)CCC2CC1 (configuration not stated)	/	+	/	/	/	/
CCOc1ccccc1OCCn1ncc2ccc(OC)c(OC)c2c1=O	.	.	.	.	.	.
C[C@@H](c1ccccc1)N1C[C@H](COCc2ccccc2)Oc2cc(N3CC[C@@H](O)C3)ccc2S1(=O)=O	/	+	/	/	/	/
COc1ccc(-c2cc(=O)c3cc(C)ccc3[nH]2)cc1	.	.	.	.	.	.
NC(=O)C1CCN(c2cc(Cl)ccc2[N+](=O)[O-])CC1	/	.	/	/	41.0[may fluoresce violet]	?
Cc1ccc(S(=O)(=O)/N=C(/Nc2cccc(C(=O)O)c2)c2ccccc2)cc1	.	.	.	.	.	.
CC(=O)c1cc(C#N)c(SCc2ccccc2)nc1C	?	.	.	/	.	184[may fluoresce violet]
CCOc1ccc(CN(C)CC(=O)Nc2ccc([N+](=O)[O-])cc2Cl)cc1	.	+	.	.	.	.
COCCNc1nnc(Cc2ccccc2)c(=O)[nH]1	.	+	.	.	.	.
COC(=O)c1cc(S(=O)(=O)NCC2CCN(Cc3cccc(F)c3)CC2)cn1C	.	.	.	.	.	.
O=C(Cc1ncon1)Nc1ccc(F)c(F)c1F	?	.	.	?	33[may fluoresce violet]	185[may fluoresce violet]
Nc1ccc2c(c1)N1CCN=C1S2	.	.	.	.	.	.
CCCCOc1ccc(C(O)(CC)CCN2CCOCC2)cc1 (configuration not stated)	.	.	.	.	.	.
Cc1cc2c(ncn2Cc2ccccc2)c(N)c1C	.	.	.	.	.	.
O=C(NCc1ccccn1)c1cc(-c2ccc(-c3ccccc3)cc2)nc2ccccc12	.	+	.	.	.	.
C=C1C(=O)[C@]23C[C@H]1CC[C@H]2[C@]1(C)[C@@H](O)CC[C@@](C)(C(=O)O)[C@H]1C[C@@H]3O	/	+	/	/	/	/
CCN(CC)S(=O)(=O)c1cc(C(=O)c2nccn2C)ccc1Cl	.	+	.	.	.	.
O=C(/C=C/c1cn(CC(O)CN2CCCCC2)c2ccccc12)c1cccs1 (configuration not stated)	.	+	.	.	.	.
COC(=O)c1ccccc1-c1ccc(/C=N/NC(=O)c2cc3ccccc3o2)o1	.	.	.	.	.	.
C=CC[n+]1ccn(-c2nc3ccccc3nc2[N-]S(=O)(=O)c2cccs2)c1	.	+	.	.	.	.
COc1ccc(/C=N/NC(=O)CNC(=O)/C=C/c2ccco2)cc1OC	.	.	.	.	.	.
O=C(Nc1nnc(S(=O)(=O)N2CCCCCC2)s1)c1ccccc1F	.	.	.	.	.	.
Cc1cccc(CCNC(=O)CCNS(=O)(=O)c2cc(Br)cnc2N)c1	.	.	.	.	.	.
COc1cccc(N=CC=C2OC(C)(C)C(C)(C)O2)c1	.	.	.	.	.	.
O=C1C=C(Nc2ccc(F)cc2)c2ccccc2C1=O	.	?	.	.	.	.
SMILES	CIT2 TOR yeast	Myeloid diff MLP	LAP4 TOR yeast	AGP1-GFP MLPCN	RPL19A TOR yeast	MEP2 TOR yeast
O=C1C(Br)=Cc2cccc3cccc1c23	?	.	.	?	34.8[may fluoresce violet]	388.6[may fluoresce violet]
COC(=O)c1ccc(CS(=O)(=O)c2ccc(F)cc2)o1	.	.	151.8	.	.	535.9
CC(=O)NC1CC2CCCC(C1)N2CC(=O)NCc1ccc(F)cc1 (configuration not stated)	.	.	.	/	.	.
Cc1cccc(NC(=O)[C@H](Cc2c[nH]c3ccccc23)NC(=O)[C@@H]2Cc3ccccc3CN2)c1	.	.	.	.	.	.
O=C(COC(=O)c1ccccc1O)Nc1ccc(OC(F)F)cc1	.	.	.	.	.	.
N#C/C(=C/c1ccc(N2CCOCC2)o1)c1ccc(Cl)cc1	.	.	161	.	.	.
Cc1nn(-c2ccccc2Cl)c2sc(C(=O)Nc3nnc(C4CC4)s3)cc12	.	.	.	.	.	.
